Measurements published in PubChem BioAssay AID1159580 (chemical genetic matrix, 2015).
Among all 5,500 compounds or so, about 2,000 (36%) were called active. About 18% were inconclusive and are not listed. Cut-off read from the data, not from the text of the source: active = normalized growth mostly below about 0.91 (no sharp cut-off); inconclusive = no clear call, values can overlap the other calls; inactive = mostly above about 0.92. Some of the results follow.

Experiment: chemical genetic growth profiling, strain panel (AID 1159580);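 note: tested at 20 µM; growth read once vehicle control cultures reached saturation at 30 °C; 1 = growth at the plate median or of vehicle wells; lower values mean less growth of the strain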
Details: growth OD

Measured: normalized growth

O=C(O[C@@H]1Cc2c(O)cc(O)cc2O[C@@H]1c1cc(O)c(=O)c2c(O)c(O)cc([C@H]3Oc4cc(O)cc(O)c4C[C@H]3O)c2c1)c1cc(O)c(O)c(O)c1
active: S. cerevisiae deletion strains, locus YKL160W, strain elf1, hits give low values 0.709 | S. cerevisiae deletion strains, locus YKL190W, strain CNB1, hits give low values 0.211 | S. cerevisiae deletion strains, locus YKR001C, strain vps1, hits give low values 0.809 | S. cerevisiae deletion strains, locus YLL001W, strain dnm1, hits give low values 0.658 | S. cerevisiae deletion strains, locus YLL026W, hits give low values 0.719 | S. cerevisiae deletion strains, locus YLL041C, strain sdh2, hits give low values 0.79 | S. cerevisiae deletion strains, locus YLR027C, strain aat2, hits give low values 0.495 | S. cerevisiae deletion strains, locus YLR039C, strain RIC1, hits give low values 0.271 | S. cerevisiae deletion strains, locus YLR058C, strain SHM2, hits give low values 0.219 | S. cerevisiae deletion strains, locus YLR221C, strain rsa3, hits give low values 0.699 | S. cerevisiae deletion strains, locus YLR258W, strain gsy2, hits give low values 0.638 | S. cerevisiae deletion strains, locus YLR262C, strain YPT6 (second series), hits give low values 0.524 | S. cerevisiae deletion strains, locus YLR262C, strain YPT6, hits give low values 0.552 | S. cerevisiae deletion strains, locus YLR268W, strain sec22, hits give low values 0.644 | S. cerevisiae deletion strains, locus YLR320W, strain mms22, hits give low values 0.635 | S. cerevisiae deletion strains, locus YLR330W, strain CHS5, hits give low values 0.791 | S. cerevisiae deletion strains, locus YLR342W, strain FKS1, hits give low values 0.423 | S. cerevisiae deletion strains, locus YLR357W, strain rsc2, hits give low values 0.624 | S. cerevisiae deletion strains, locus YLR370C, strain arc18, hits give low values 0.593 | S. cerevisiae deletion strains, locus YLR371W, strain rom2, hits give low values 0.661 | S. cerevisiae deletion strains, locus YLR384C, strain iki3, hits give low values 0.784 | S. cerevisiae deletion strains, locus YLR418C, strain cdc73, hits give low values 0.505 | S. cerevisiae deletion strains, locus YML016C, strain PPZ1, hits give low values 0.111 | S. cerevisiae deletion strains, locus YML120C, strain ndi1, hits give low values 0.727 | S. cerevisiae deletion strains, locus YMR058W, strain fet3, hits give low values 0.0992 | S. cerevisiae deletion strains, locus YMR129W, hits give low values 0.789 | S. cerevisiae deletion strains, locus YMR205C, strain PFK2, hits give low values 0.416 | S. cerevisiae deletion strains, locus YMR223W, strain ubp8, hits give low values 0.844 | S. cerevisiae deletion strains, locus YMR231W, strain pep5, hits give low values 0.229 | S. cerevisiae deletion strains, locus YMR263W, strain SAP30, hits give low values 0.743 | S. cerevisiae deletion strains, locus YMR307W, strain GAS1, hits give low values 0.426 | S. cerevisiae deletion strains, locus YNL067W, strain RPL9B, hits give low values 0.547 | S. cerevisiae deletion strains, locus YNL071W, strain lat1, hits give low values 0.747 | S. cerevisiae deletion strains, locus YNL209W, strain ssb2, hits give low values 0.141 | S. cerevisiae deletion strains, locus YNL233W, strain BNI4, hits give low values 0.623 | S. cerevisiae deletion strains, locus YNL248C, strain rpa49, hits give low values 0.862 | S. cerevisiae deletion strains, locus YNL322C, strain KRE1, hits give low values 0.243 | S. cerevisiae deletion strains, locus YNR052C, strain pop2, hits give low values 0.754 | S. cerevisiae deletion strains, locus YOL147C, strain pex11, hits give low values 0.862 | S. cerevisiae deletion strains, locus YOR001W, strain rrp6, hits give low values 0.736 | S. cerevisiae deletion strains, locus YOR061W, strain CKA2, hits give low values 0.441 | S. cerevisiae deletion strains, locus YOR069W, strain VPS5, hits give low values 0.503 | S. cerevisiae deletion strains, locus YOR070C, strain gyp1, hits give low values 0.569 | S. cerevisiae deletion strains, locus YOR080W, strain dia2, hits give low values 0.253 | S. cerevisiae deletion strains, locus YOR083W, strain WHI5, hits give low values 0.541 | S. cerevisiae deletion strains, locus YOR106W, strain vam3, hits give low values 0.143 | S. cerevisiae deletion strains, locus YOR184W, strain ser1, hits give low values 0.649 | S. cerevisiae deletion strains, locus YOR265W, strain rbl2, hits give low values 0.699 | S. cerevisiae deletion strains, locus YOR270C, strain vph1, hits give low values 0.255 | S. cerevisiae deletion strains, locus YOR290C, strain snf2, hits give low values 0.487 | S. cerevisiae deletion strains, locus YPL051W, strain arl3, hits give low values 0.279 | S. cerevisiae deletion strains, locus YPL078C, strain atp4, hits give low values 0.731 | S. cerevisiae deletion strains, locus YPL106C, strain sse1, hits give low values 0.66 | S. cerevisiae deletion strains, locus YPL240C, strain hsp82, hits give low values 0.779 | S. cerevisiae deletion strains, locus YPL241C, strain CIN2, hits give low values 0.509 | S. cerevisiae deletion strains, locus YPR167C, strain met16, hits give low values 0.918 | S. cerevisiae deletion strains, strain wtn01, hits give low values 0.679 | S. cerevisiae strains, strain wild type, hits give low values 0.0985
inactive: S. cerevisiae deletion strains, locus YJR066W, strain TOR1, hits give low values 0.969 | S. cerevisiae deletion strains, locus YKL009W, strain mrt4, hits give low values 1.05 | S. cerevisiae deletion strains, locus YKL068W, hits give low values 1.04 | S. cerevisiae deletion strains, locus YKL085W, strain MDH1 (second series), hits give low values 1.03 | S. cerevisiae deletion strains, locus YKL085W, strain MDH1, hits give low values 1.03 | S. cerevisiae deletion strains, locus YKR026C, strain gcn3, hits give low values 0.988 | S. cerevisiae deletion strains, locus YKR091W, strain srl3, hits give low values 0.944 | S. cerevisiae deletion strains, locus YLR102C, strain apc9, hits give low values 1.02 | S. cerevisiae deletion strains, locus YLR113W, strain HOG1, hits give low values 1.11 | S. cerevisiae deletion strains, locus YML032C, strain rad52, hits give low values 0.968 | S. cerevisiae deletion strains, locus YML124C, strain tub3, hits give low values 0.949 | S. cerevisiae deletion strains, locus YMR078C, strain ctf18, hits give low values 1.01 | S. cerevisiae deletion strains, locus YMR125W, strain sto1, hits give low values 1.04 | S. cerevisiae deletion strains, locus YNL183C, strain NPR1, hits give low values 0.963 | S. cerevisiae deletion strains, locus YNL250W, strain rad50, hits give low values 1.05 | S. cerevisiae deletion strains, locus YNL271C, strain bni1, hits give low values 1 | S. cerevisiae deletion strains, locus YNL298W, strain CLA4, hits give low values 0.998 | S. cerevisiae deletion strains, locus YNL307C, strain MCK1, hits give low values 1.01 | S. cerevisiae deletion strains, locus YNL322C, strain KRE1 (second series), hits give low values 0.941 | S. cerevisiae deletion strains, locus YNR049C, strain mso1, hits give low values 0.945 | S. cerevisiae deletion strains, locus YOL012C, strain htz1 0.255 | S. cerevisiae deletion strains, locus YOR136W, strain idh2, hits give low values 0.929 | S. cerevisiae deletion strains, locus YOR144C, strain elg1, hits give low values 0.943 | S. cerevisiae deletion strains, locus YOR231W, strain MKK1, hits give low values 1.02 | S. cerevisiae deletion strains, locus YOR316C, strain cot1, hits give low values 1.02 | S. cerevisiae deletion strains, locus YPL256C, strain CLN2, hits give low values 1.06 | S. cerevisiae deletion strains, locus YPR119W, strain clb2, hits give low values 1.02 | S. cerevisiae deletion strains, locus YPR141C, strain kar3, hits give low values 1.03 | S. cerevisiae deletion strains, locus YPR163C, strain tif3, hits give low values 0.974
